Screening data from PubChem BioAssay.
AmpC no deterg: qHTS Inhibitors of AmpC Beta-Lactamase (assay without detergent); actives 0.52% (n = 330,000); P00811; AmpC nitrocefin hydrolysis, absorbance 480 nm, 0.0001% Triton; Potency, µM (series often up to 57.1 µM), usual class: inhibitors; further: nearly all actives have a fitted effect of over 20% in size
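AmpC (5.3 nM in the dispensed reagent) in 20 mM phosphate pH 7.0 with 0.01% (detergent screen) or 0.0001% Triton X-100 was preincubated with compounds for 15 min at room temperature. Nitrocefin was then added from an 800 uM solution, and hydrolysis was followed at 480 nm.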
AMA1-RON2 inh: qHTS for Inhibitors of AMA1-RON; Towards Development of Antimalarial Drug Lead: Primary Screen; AlphaScreen AMA1-biotinylated RON2 peptide binding; actives 0.2% (n = 360,000); Potency, µM (top dose mostly 58.2 µM), actives largely listed as inhibitors; further: nearly all actives have a fitted effect of over 45% in size
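AMA1 (3D7) with his tag at 25 nM final met compounds first, then biotinylated RON2 peptide at 25 nM; detection used donor plus acceptor beads, 10 µg/mL apiece, read by AlphaScreen after 30 min at room temperature.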
LmPK inhibitor: qHTS Assay for Inhibitors of Leishmania Mexicana Pyruvate Kinase (LmPK). AID 1721, 2009. Q27686. purified LmPK, Kinase-Glo ATP luminescence, 1 h. actives 0.37% (n = 290,000). Potency, µM (doses to about 57.5 µM), actives largely listed as inhibitors
Target sequence (Q27686 whole entry, looked up): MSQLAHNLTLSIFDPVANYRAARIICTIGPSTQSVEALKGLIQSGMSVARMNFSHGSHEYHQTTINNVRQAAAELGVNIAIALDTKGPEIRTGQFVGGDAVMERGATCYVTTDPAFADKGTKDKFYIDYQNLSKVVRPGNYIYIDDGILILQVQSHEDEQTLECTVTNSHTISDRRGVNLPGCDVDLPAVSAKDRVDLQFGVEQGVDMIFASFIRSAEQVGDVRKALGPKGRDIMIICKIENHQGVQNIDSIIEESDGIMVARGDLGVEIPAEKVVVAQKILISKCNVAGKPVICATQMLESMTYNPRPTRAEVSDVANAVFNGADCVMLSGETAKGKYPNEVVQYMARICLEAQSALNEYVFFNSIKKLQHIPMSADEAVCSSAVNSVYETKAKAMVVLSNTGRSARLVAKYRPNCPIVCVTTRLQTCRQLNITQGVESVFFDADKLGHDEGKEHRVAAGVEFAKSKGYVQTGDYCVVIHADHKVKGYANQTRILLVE
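Pyruvate kinase activity monitored as ATP production (luciferase luminescence). Conditions: 0.1 nM enzyme, 0.5 mM PEP, 0.1 mM ADP, 1 h, RT; normalized against uninhibited and no-enzyme wells.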
Giardia FBPA inh: qHTS Assay for Inhibitors of Fructose-1,6-bisphosphate Aldolase from Giardia Lamblia; A8B2U2; Potency, µM (top dose mostly 59.6 µM), usual class: inhibitors; actives 0.71% (n = 290,000); AID 2451, 2010; purified Giardia FBPA; further: nearly all actives have a fitted effect of over 55% in size
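40 nM FBPA preincubated 10 min at RT with compound (up to 57.5 uM final), then substrate plus GAPDH/TPI/NAD/arsenate coupling and diaphorase/resazurin added. Fluorescence read after 20 min at RT, 525/598 nm.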
AmpC detergent: qHTS Inhibitors of AmpC Beta-Lactamase (assay with detergent). P00811. AmpC hydrolysis of nitrocefin, absorbance 480 nm, 0.01% Triton. Potency, µM (series often up to 114 µM), hits mostly inhibitors. actives 0.041% (n = 370,000). AID 485294, 2010; further: nearly all actives have a fitted effect of over 25% in size
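20 mM phosphate pH 7.0 + 0.01% (detergent screen) or 0.0001% Triton X-100; 5.3 nM AmpC reagent; cpd preinc 15 min RT; nitrocefin (800 uM stock) to start; A480 q20 s × 4 min; Activity was normalised to no-enzyme and no-compound control wells.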
Hits are given with their value; - = inactive; ? = inconclusive; . = not tested or not shown; ! = repeats disagree; [ ] = remark or other dose. In the library only some 1.3% were active in any assay of this set; here they are far more common. The call rests on the fitted dose curve; in most records, active means well fitted curve in the direction sought with a large enough effect; inconclusive means small, poorly fitted or top-dose-only effect, or another doubt; inactive means no such curve, though single readings can be large; an effect the other way counts as inactive or inconclusive.

SMILES	AmpC no deterg	AMA1-RON2 inh	LmPK inhibitor	Giardia FBPA inh	AmpC detergent
CN(C)c1ccc(CNC(=O)C2(C)Cc3c(-c4cccc(C(F)(F)F)c4)ccnc3O2)cc1 (configuration not stated)	.	25µM	.	.	.
S=c1[nH]nc(-c2cc(-c3ccco3)[nH]n2)n1-c1cccc2ccccc12	18µM	-	7.9µM	-	-
N/C(=N\c1nc2ccccc2o1)NC(=O)c1ccccc1	-	-	-	-	?
CN(C)c1ccc(C(c2ccc(N(C)C)cc2)c2ccc([N+](=O)[O-])cc2)cc1	-	8.9µM	-	-	-
CC(C)c1ccc2c(c1)-c1ccccc1S(=O)(=O)N2CC(=O)N1CCCCC1	.	.	.	.	-
Cc1ccc(Cc2cnc(N3C(=N)SC(C)C3=O)s2)cc1 (configuration not stated)	-	-	-	?	-
CCc1ccc(N(C(=O)c2ccco2)C(C(=O)NC2CCCC2)c2ccncc2)cc1 (configuration not stated)	-	-	-	-	-
CN(C)c1ccc(NC(=S)c2ccccn2)cc1	-	14.1µM	4.47µM	?	-
O=c1oc2ccccc2cc1-c1nc2c(s1)CCCC2	-	-	13µM	-	-
C=CCOc1ccc(C(c2c(C(=O)O)[nH]c3ccccc23)c2c(C(=O)O)[nH]c3ccccc23)cc1	22.4µM	-	-	-	-
COc1ccc(C(=O)c2coc3c2C(=O)C(=O)c2ccccc2-3)cc1	-	-	-	7.1µM	-
COc1ccccc1N1CCN(/N=C/C=C\c2ccccc2[N+](=O)[O-])CC1	-	20µM	-	-	-
CCOC(=O)c1c(C)n(Cc2ccc3c(c2)OCO3)c2ccc(O)cc12	-	-	-	-	-
Cc1ccc(N(CC(=O)N/N=C/c2cccc(Br)c2)S(C)(=O)=O)cc1	14.1µM	-[11.6 µM]	-	?	-
N#C/C(C(=O)Nc1ccc(Cl)cc1)=C(/S)Nc1ccccc1	?	-	-	-	39.8µM
CC1=NN(c2ccccc2)C(=O)/C1=C\C=C\c1ccccc1	-	6.31µM	-	-	-
O=Nc1c(O)n(Cc2ccc(Cl)c(Cl)c2)c2ccccc12	2.51µM	-	-	-	-
Clc1ccccc1C1CC(c2ccccc2)Nc2ncnn21 (configuration not stated)	40µM	-	-	-	?
O=C(CN1C(=O)COc2ccc(S(=O)(=O)NC3CCCC3)cc21)NCc1ccc(Cl)cc1	.	.	.	.	-
CC(C)C(C(=O)O)N1C(=O)/C(=C/c2ccc(Br)cc2)SC1=S (configuration not stated)	.	.	.	-	.
Cn1c(NCc2cccnc2)nc2cc(-c3cccc(C(=O)NCCO)c3)sc2c1=O	.	-	.	.	.
O=C(COc1ccc2c(c1)OCO2)Nc1nccs1	-	?	14.1µM	-	-
O=c1c2oc3ccccc3c2n(Cc2ccccc2F)c(=O)n1Cc1ccccc1	.	.	.	.	-
Cc1ccc(C(=O)N/C(=C\c2ccccc2F)c2nc(=S)[nH][nH]2)cc1	25.1µM	-	-	-	-
Cc1ccc(-n2c(-c3cc(-c4ccco4)[nH]n3)n[nH]c2=S)c(Br)c1	-	-	?	-	-
SMILES	AmpC no deterg	AMA1-RON2 inh	LmPK inhibitor	Giardia FBPA inh	AmpC detergent
CCCC(=O)OCCNc1cc(Sc2nc3ccccc3[nH]2)c2nonc2c1[N+](=O)[O-]	12.6µM	-	-	?	?
O=[N+]([O-])c1cc2oc3c(c2c(C=NCc2ccncc2)c1O)CCCC3	-	-	14.1µM	?	-
CSc1cccc(NC(=O)c2cc(S(=O)(=O)N3CCc4ccccc43)cn2C)c1	10µM	-	-	-	-
Cc1ccc(S(=O)(=O)Nc2cc(=O)[nH]c(SCc3ccccc3Cl)n2)cc1	10µM	-	-	-	?
O=[N+]([O-])c1ccc(N2CCN(CC3CCCCC3)CC2)cc1	-	?	-	?	?
CC1=C/C(=N\OS(=O)(=O)c2ccccc2)C(C(C)C)=CC1=O	-	?	-	11µM	-
COc1c(C)cc(NS(=O)(=O)c2ccc3c(c2)OCCO3)cc1C	.	.	.	.	-
CC(=O)c1c(C)[nH]c(C(=O)Nc2cccc(S(=O)(=O)N3CCCCC3)c2)c1C	-	-	.	.	-
COc1ccccc1N1C(=O)c2cccc3c(C(=O)O)ccc(c23)C1=O	-	-	-	-	-
CSCCC(C(=O)NC(C)(C)C)n1c(-c2cccc(NC(C)=O)c2)nc2ccccc21 (configuration not stated)	.	-	.	.	.
O=C(c1cccs1)c1no[n+]([O-])c1C(=O)c1cccs1	-	-	-	4µM	-
COc1cc(OC)c(N(C)S(=O)(=O)c2cccc(C(=O)OCC(=O)c3c[nH]c4ccccc34)c2)cc1Cl	4µM	-	-	-	?
COc1cc(/C=C2\SC(N)=NC2=O)ccc1OCC(=O)Nc1ccc(C)cc1	10µM	-	-	-	?
Cc1ccc(NC(=O)CSc2nnc(-c3ccc(Br)cc3)o2)c(C)c1	.	.	.	.	-
COn1c2c(c3c4no[n+]([O-])c4ccc31)CCCC2	-	-	-	-	-
CC(C)C1CC(CCNCc2ccc(N(C)C)cc2)(c2ccccc2)CCO1 (configuration not stated)	-	?	-	-	-
O=C(Nc1c(-c2ccccc2)[nH][nH]c1=O)c1cccs1	.	-	.	.	.
CCN(C(=O)Cn1c(=O)n(Cc2ccccc2)c(=O)c2c1c1cc(OC)ccc1n2C)c1ccccc1	.	.	.	.	-
Cc1cn2c(=O)cc(COc3cccc(NC(=O)c4ccccc4Cl)c3)nc2s1	.	.	.	.	-
CCOc1ccc(CCNC(=O)CN(C)S(=O)(=O)c2cccs2)cc1OCC	-	-	.	.	-
COc1ccc(-c2n[nH]c(=S)n2-c2ccccc2C)cc1	-	-	28µM	-	-
